Values without a mark were called inactive. Results filed as inconclusive are left out. A call without a number means that no potency is given here. The source made the active and inactive calls. Unless noted, calls come from the whole dose curve; as a rule, active = well fitted curve in the direction sought with a large enough effect in the repeat runs; inconclusive = weak or mixed curves; inactive = no such curve, though single readings can be large; an effect the other way counts as inactive or inconclusive.
What was measured:
[1] = qHTS assay to identify small molecule agonists of the estrogen receptor alpha (ER-alpha) signaling pathway in the presence of an antagonist - cell viability counter screen (AID 1259386);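 note: series mostly up to about 92 µM; cells exposed to compounds for 22 h at 37 °C before the viability read; nearly all actives have a fitted effect of over 30% in size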
In short: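 Viability counter screen using VM7Luc4E2 (full-length ER-alpha, four ERE-luciferase). The cells were treated with compounds alongside ICI-182,780 10.0nM for 22hr, and live-cell protease fluorescence was quantified with CellTiter-Fluor.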

[2] = qHTS assay to identify small molecule antagonists of the progesterone receptor (PR) signaling pathway - cell viability counter screen (AID 1346798); note: series mostly up to about 92 µM; nearly all actives have a fitted effect of over 50% in size
In short: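 Luminescence readout (CellTiter-Glo, 30 min, RT) of viability in PR-UAS-bla HEK293T cells exposed to compound and R5020 agonist for 16 hr at 37C, 5% CO2; run in the same wells as the beta-lactamase reporter read.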

[3] = qHTS assay to identify small molecule agonists of the progesterone receptor (PR) signaling pathway - cell viability counter screen (AID 1346799; calls by dose curve; note: nearly all actives have a fitted effect of over 45% in size)
In short: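 HEK293T PR-UAS-bla, 3,000 cells/well, 2% charcoal-stripped FBS; 6 h settle, compound 16 h at 37C/5% CO2; LiveBLAzer 2 h RT, then CellTiter-Glo 30 min RT, luminescence read.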

[4] = qHTS assay to identify small molecule antagonists of the TGF-beta/Smad signaling pathway - cell viability counter screen (AID 1346824); note: nearly all actives have a fitted effect of over 50% in size
In short: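 Cytotoxicity counter-screen run in the same wells as the beta-lactamase Smad reporter read: CellTiter-Glo luminescence after 30 min at room temperature. HEK 293T SBE-bla cells had 5 hr compound exposure at 37 C with TGF-beta1 (0.25 ng/mL stock).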

[5] = qHTS assay to identify small molecule agonists of the TGF-beta/Smad signaling pathway - cell viability counter screen (AID 1346829); note: top concentration of the series differs between compounds; nearly all actives have a fitted effect of over 45% in size
In short: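 Same-well cytotoxicity: CellTiter-Glo added after the 2 hr room-temperature beta-lactamase substrate step, luminescence measured 30 min later; cells had 5 hr of compound at 37 C.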

[6] = qHTS assay to identify small molecule agonists of the TGF-beta/Smad signaling pathway (AID 1346859; active = well fitted activation curve with a large enough effect in the signal ratio in the repeat runs, not every such curve was filed as active; the % refers to the signal ratio; note: series mostly up to about 77 µM)
In short: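 Read-out: fluorescence at 460 and 530 nm (405 nm excitation) after a 2 hr room-temperature incubation with beta-lactamase FRET substrate. SBE-bla HEK 293T cells had been treated with test compounds for 5 hr at 37 C.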

[7] = target: Thyrotropin-releasing hormone receptor (Homo sapiens) (UniProt P34981); experiment: qHTS assay to identify small molecule antagonists of the thyrotropin-releasing hormone receptor (TRHR) signaling pathway (AID 1346877; active = well fitted inhibition curve with a large enough effect in the repeat runs, not every such curve was filed as active; note: series mostly up to about 51 µM)
In short: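 Following an 18 h incubation at 37 °C and a 2 h calcium dye load, TRHR-HEK293 cells were exposed to compound (5 min, room temperature) and challenged with TRH, 1 nM final.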

[8] = target: Thyrotropin-releasing hormone receptor (Homo sapiens) (UniProt P34981); experiment: qHTS assay to identify small molecule agonists of the thyrotropin-releasing hormone receptor (TRHR) signaling pathway (AID 1346891; calls by dose curve;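 note: HEK293 cells expressing TRHR with calcium dye readout; series mostly up to about 58 µM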)
In short: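 HEK293/TRHR cells, 1500 per well, 18 h 37 °C; Ca dye 2 h 37 °C; pin-tool compound addition (agonist mode); kinetic fluorescence 3 min, 1 s reads; 15 concentrations, triplicate.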

[9] = target: Progesterone receptor (Homo sapiens) (UniProt P06401); experiment: qHTS assay to identify small molecule agonists of the progesterone receptor (PR) signaling pathway (AID 1346784; calls by dose curve; note: nearly all actives have a fitted effect of over 30% in size)
In short: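 HEK 293T PR-UAS-bla reporter cells, 2% charcoal-stripped FBS; 6 hr settle at 37C/5% CO2, compound (DMSO) 16 hr, LiveBLAzer B/G FRET substrate 2 hr RT, fluorescence intensity read.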

[10] = target: Progesterone receptor (Homo sapiens) (UniProt P06401); experiment: qHTS assay to identify small molecule antagonists of the progesterone receptor (PR) signaling pathway (AID 1346795; active = well fitted inhibition curve with a large enough effect in the signal ratio in the repeat runs, not every such curve was filed as active; the % refers to the signal ratio; note: potency is the fitted concentration of half-maximal effect)
In short: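 Beta-lactamase reporter, HEK293T PR-UAS-bla line; 2% charcoal-stripped FBS; 6 hr pre-incubation, 37C/5% CO2. Compound + R5020 1 nM final, 16 hr. LiveBLAzer B/G FRET substrate, 2 hr RT; fluorescence intensity read.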

Progesterone receptor (Homo sapiens), sequence (P06401 whole entry, looked up): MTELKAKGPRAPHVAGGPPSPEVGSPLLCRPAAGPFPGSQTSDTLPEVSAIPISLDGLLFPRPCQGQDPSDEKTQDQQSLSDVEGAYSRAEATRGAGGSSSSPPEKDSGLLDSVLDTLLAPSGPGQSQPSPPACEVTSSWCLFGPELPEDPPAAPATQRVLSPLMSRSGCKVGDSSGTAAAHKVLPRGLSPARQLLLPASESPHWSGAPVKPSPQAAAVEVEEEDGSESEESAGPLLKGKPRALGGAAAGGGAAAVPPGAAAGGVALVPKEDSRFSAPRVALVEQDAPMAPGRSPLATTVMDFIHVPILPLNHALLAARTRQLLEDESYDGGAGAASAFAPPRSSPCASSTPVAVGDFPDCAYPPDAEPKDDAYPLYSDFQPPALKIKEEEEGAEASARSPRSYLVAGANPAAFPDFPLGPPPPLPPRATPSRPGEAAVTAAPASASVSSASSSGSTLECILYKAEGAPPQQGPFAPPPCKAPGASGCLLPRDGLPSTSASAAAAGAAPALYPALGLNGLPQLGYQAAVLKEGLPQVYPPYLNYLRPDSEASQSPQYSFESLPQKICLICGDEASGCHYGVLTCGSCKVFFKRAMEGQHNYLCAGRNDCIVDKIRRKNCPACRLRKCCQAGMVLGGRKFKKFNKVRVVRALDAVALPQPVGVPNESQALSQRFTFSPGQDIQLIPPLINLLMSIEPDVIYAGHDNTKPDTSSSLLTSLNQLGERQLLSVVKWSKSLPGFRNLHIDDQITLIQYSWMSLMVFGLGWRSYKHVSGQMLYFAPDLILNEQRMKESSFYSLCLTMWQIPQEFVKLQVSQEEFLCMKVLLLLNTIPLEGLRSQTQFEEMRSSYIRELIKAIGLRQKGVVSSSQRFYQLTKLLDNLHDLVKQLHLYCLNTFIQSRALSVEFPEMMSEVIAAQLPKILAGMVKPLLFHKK
Thyrotropin-releasing hormone receptor (Homo sapiens), sequence (P34981 whole entry, looked up): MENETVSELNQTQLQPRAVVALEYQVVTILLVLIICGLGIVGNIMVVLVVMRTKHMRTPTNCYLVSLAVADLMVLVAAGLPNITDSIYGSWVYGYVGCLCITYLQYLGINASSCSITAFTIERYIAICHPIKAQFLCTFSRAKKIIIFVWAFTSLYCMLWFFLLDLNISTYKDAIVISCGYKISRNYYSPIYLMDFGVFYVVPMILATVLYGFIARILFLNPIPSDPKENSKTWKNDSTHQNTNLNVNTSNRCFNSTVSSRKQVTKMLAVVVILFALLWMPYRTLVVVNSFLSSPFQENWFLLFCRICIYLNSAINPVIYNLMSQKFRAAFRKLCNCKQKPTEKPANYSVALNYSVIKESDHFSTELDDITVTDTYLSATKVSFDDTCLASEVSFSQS

Structure (SMILES)	Potency [1]	Potency [2]	Potency [3]	outcome [4]	outcome [5]	outcome [6]	outcome [7]	outcome [8]	Potency [9]	Potency [10]
CCC(C=O)CC	inactive	inactive	inactive	inactive	inactive	inactive	inactive	inactive		
CCOC(=O)c1ccc(OC(=O)CCCCCN=C(N)N)cc1		inactive	inactive	inactive	inactive	inactive	inactive	inactive	inactive	inactive
CC1(C)S[C@@H]2[C@H](N=CN3CCCCCC3)C(=O)N2[C@H]1C(=O)O	inactive	inactive			inactive	inactive	inactive	inactive		inactive
O=C(O)Cc1cn(-c2ccccc2)nc1-c1ccc(Cl)cc1	inactive	inactive	inactive		inactive		inactive	inactive		
COc1ccc2nc(SCc3ncc(C)c(OC)c3C)[nH]c2c1	inactive	inactive	inactive	inactive	inactive	inactive				
O=C1c2ccccc2C(=O)c2cc(S(=O)(=O)O)ccc21		inactive	inactive	inactive		inactive	inactive	inactive	inactive	inactive
COc1nccnc1NS(=O)(=O)c1ccc(N)cc1	inactive	inactive	inactive	inactive	inactive	inactive	inactive	inactive		
c1ccc2nccnc2c1	inactive			inactive	inactive	inactive	inactive	inactive		
CC(=O)NCc1c(I)c(NC(C)=O)c(I)c(C(=O)O)c1I	inactive	inactive	inactive	inactive	inactive	inactive	inactive	inactive		
CCCC(=O)C(C)=O	inactive	inactive	inactive	inactive		inactive				
COc1ccc(OC)c(Cl)c1		inactive	inactive	inactive	inactive	inactive	inactive	inactive	inactive	inactive
CCOCCOCCOCC	inactive	inactive	inactive			inactive	inactive	inactive		
CC(C)(C)NC(N)=O	inactive		inactive	inactive		inactive	inactive	inactive		inactive
O=C1CCCC(=O)O1	inactive		inactive	inactive	inactive	inactive	inactive	inactive		
O=C(OCC1(COC(=O)c2cccnc2)CCCC(COC(=O)c2cccnc2)(COC(=O)c2cccnc2)C1O)c1cccnc1		inactive	inactive	inactive	inactive	inactive			inactive	inactive
Cc1cccc2nccnc12		inactive	inactive	inactive	inactive	inactive	inactive	inactive	inactive	inactive
C=CC(OCC)OCC		inactive	inactive	inactive		inactive	inactive	inactive	inactive	inactive
CC(C)C(=O)OCCc1ccccc1	inactive	inactive	inactive		inactive	inactive	inactive	inactive		
C[Si](C)(C)C		inactive	inactive	inactive	inactive	inactive				
CCOc1cc([N+](=O)[O-])c(OCC)cc1N1CCOCC1			inactive	inactive	inactive		inactive	inactive	inactive	27.3 µM (active)
CC(=O)OC(C)OC(=O)C(C)c1ccc(-c2ccccc2)c(F)c1 (stereo unspecified)		inactive	inactive	inactive	inactive	inactive			inactive	
CC(=O)Nc1ccc(S(=O)(=O)Nc2ccc([N+](=O)[O-])cc2)cc1			inactive	inactive	inactive	inactive	inactive	inactive	inactive	inactive
NC(CO)C(=O)NNCc1ccc(O)c(O)c1O (stereo unspecified)			inactive	inactive		inactive				inactive
CCCCCCOC(=O)CC		inactive	inactive	inactive		inactive	inactive	inactive		inactive
CC(=O)Nc1cccc(C)c1		inactive	inactive	inactive		inactive			inactive	
O=C(c1ccc(O)cc1)c1ccc(O)c(O)c1O		inactive	inactive		inactive	inactive	inactive	inactive		
ClCCCl		inactive	inactive		inactive	inactive	inactive	inactive		inactive

From PubChem BioAssay (Tox21)
